According to the supplement of paper PMC10849652:
Targets with a hit are over-represented here; the source holds about 8,800 in all. About 0.5% of all pairs of compound and target were hits.

Columns and labels:
Assay in all cases: log2 fold change, soluble protein after heating vs DMSO (PISA); higher = thermal stabilisation; K562 lysate, 10 uM; active = over 0.2 and 3.5 SD of the protein, either way, in both replicates (recomputed)
erlotinib = compound: C#Cc1cccc(Nc2ncnc3cc(OCCOC)c(OCCOC)cc23)c1 [erlotinib]
Summary of the method: (§1)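 Log-two fold change in thermal stability relative to solvent controls is reported from duplicates. For each sample, crude K562 extract from dounce-homogenised pellets in PBS pH 7.4 with 1 mM MgCl2, at 1 mg/mL protein, was treated with 10 μM compound for 30 min. Aliquots heated for 3 min across 48°C-58°C were pooled, brought to 0.5% NP-40 at 4°C and cleared at 21,000xg for 90 min. The supernatant was quantified by TMTpro 16plex LC-MS/MS with channel sums equalised.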

[1] = compound: C/C(=N\NC(=O)C1=CC(=CC=C1)S(=O)(=O)N2CCOCC2)/C3=C(C=CC(=C3)Cl)O
Summary of the method: as §1

[2] = compound: C1=CC(=CC=C1C2=NC3=C(N2)C=C(C=C3)C(=O)N)OC4=CC=C(C=C4)Cl
Summary of the method: as §1

[3] = compound: C1=CC2=C(C=CC(=C2)/C=C\3/C(=O)NC(=NCC4=CC=CS4)S3)N=C1
Summary of the method: as §1

[4] = compound: C1=CC2=NC=CN=C2C=C1/C=C/3\C(=O)NC(=O)S3
Summary of the method: as §1

[5] = compound: C1=CC=C(C=C1)C2=NC(=C(N2)C3=CC=NC=C3)C4=CC(=C(C=C4)Cl)O
Summary of the method: as §1

[6] = compound: C1=CC=C2C(=C1)C3=NNC4=CC=CC(=C43)C2=O
Summary of the method: as §1

[7] = compound: C1CCN(C1)C(=O)NC2=CC=CC(=C2)NC3=NC=C(C(=N3)NCCC4=CN=CN4)Br
Summary of the method: as §1

[8] = compound: C1CN(CCC1(CC2=CC=C(C=C2)Cl)N)C3=NC=NC4=C3C=CN4
Summary of the method: as §1

IRAK-1-4 Inhibitor I = compound: C1COCCN1CCN2C3=CC=CC=C3N=C2NC(=O)C4=CC(=CC=C4)[N+](=O)[O-] [IRAK-1-4 Inhibitor I]
Summary of the method: as §1

ibrutinib = compound: C=CC(=O)N1CCC[C@@H](n2nc(-c3ccc(Oc4ccccc4)cc3)c3c(N)ncnc32)C1 [ibrutinib]
Summary of the method: as §1

[9] = compound: CC(=O)c1cnc2ccc(-c3cc(Cl)c(O)c(Cl)c3)nc2c1N[C@H]1CC[C@H](CN(C)C)CC1
Summary of the method: as §1

ralimetinib = compound: CC(C)(C)Cn1c(N)nc2ccc(-c3[nH]c(C(C)(C)C)nc3-c3ccc(F)cc3)nc21 [ralimetinib]
Summary of the method: as §1

[10] = compound: CC(C)(O)CC(=O)NCCn1ccc2ncnc(Nc3ccc(Oc4cccc(C(F)(F)F)c4)c(Cl)c3)c21
Summary of the method: as §1

[11] = compound: CC(C)C1=C2N=C(C=C(N2N=C1)NCC3=CC=CC=C3)NCCCCCCN
Summary of the method: as §1

[12] = compound: CC1=C(C(CC(=O)N1)C2=CC=C(C=C2)C(F)(F)F)C(=O)NC3=C(C=C4C(=C3)C=NN4)F
Summary of the method: as §1

[13] = compound: CC1=C(C2=C(C=C1)C(=O)C3=CC=CC=C3N2CCCN)C
Summary of the method: as §1

[14] = compound: CC1=C(C=C(C=C1)NC(=O)C2=CC(=CC=C2)C(C)(C)C#N)NC3=CC4=C(C=C3)N=CN(C4=O)C
Summary of the method: as §1

[15] = compound: CC1=C(C=C(C=C1)NC(=O)C2=CC(=CC=C2)N(C)C)NC(=O)C3=CC=C(C=C3)O
Summary of the method: as §1

[16] = compound: CC1=CC=C(C=C1)SC2=C3C=C(SC3=CN=C2)C(=O)N
Summary of the method: as §1

Measured: log2 fold change

UBAP2L isoform 5 (UniProt Q14157)
inactive: erlotinib -0.021 | [1] -0.019 | [2] 0.035 | [3] 0.008 | [4] 0.027 | [5] -0.184 | [6] 0.065 | [7] 0.009 | [8] -0.023 | IRAK-1-4 Inhibitor I 0.065 | ibrutinib 0.024 | [9] 0.028 | ralimetinib -0.026 | [10] -0.055 | [11] 0.019 | [12] 0.009 | [13] 0.024 | [15] -0.009 | [16] 0.003
active: [14] -0.529

TLK2 isoform 2 (UniProt Q86UE8)
UniProt Q86UE8, sequence (Q86UE8 whole entry, looked up): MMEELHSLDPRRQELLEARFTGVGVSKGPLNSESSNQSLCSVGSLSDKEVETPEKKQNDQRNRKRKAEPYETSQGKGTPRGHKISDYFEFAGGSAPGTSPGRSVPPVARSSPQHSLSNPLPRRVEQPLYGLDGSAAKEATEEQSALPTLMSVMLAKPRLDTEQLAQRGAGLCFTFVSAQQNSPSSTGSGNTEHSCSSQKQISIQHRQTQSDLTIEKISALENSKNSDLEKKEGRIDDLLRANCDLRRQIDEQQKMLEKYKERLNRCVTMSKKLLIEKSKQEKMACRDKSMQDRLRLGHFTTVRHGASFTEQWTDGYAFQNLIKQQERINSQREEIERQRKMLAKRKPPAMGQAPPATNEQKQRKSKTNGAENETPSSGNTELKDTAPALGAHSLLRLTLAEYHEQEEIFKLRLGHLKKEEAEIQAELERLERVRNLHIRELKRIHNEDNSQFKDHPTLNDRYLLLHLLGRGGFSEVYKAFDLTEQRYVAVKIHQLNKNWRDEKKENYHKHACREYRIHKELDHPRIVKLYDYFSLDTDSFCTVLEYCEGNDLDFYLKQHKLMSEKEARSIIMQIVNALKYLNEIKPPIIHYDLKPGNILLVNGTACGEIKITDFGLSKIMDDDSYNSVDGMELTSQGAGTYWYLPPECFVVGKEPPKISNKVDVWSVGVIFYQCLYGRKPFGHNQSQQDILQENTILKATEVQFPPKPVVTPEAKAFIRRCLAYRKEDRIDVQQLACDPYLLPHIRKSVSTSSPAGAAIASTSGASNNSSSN
inactive: erlotinib -0.071 | [1] -0.076 | [2] 0.054 | [3] -0.006 | [4] 0.014 | [5] 0.001 | [6] 0.171 | [7] -0.012 | [8] 0.021 | IRAK-1-4 Inhibitor I -0.058 | ibrutinib -0.021 | [9] 0.104 | ralimetinib 0.035 | [10] -0.018 | [11] 0.007 | [12] -0.009 | [13] 0.051 | [14] 0 | [15] 0.025 | [16] -0.055

UBR3 isoform 4 (UniProt Q6ZT12)
inactive: erlotinib 0.016 | [1] 0.044 | [2] 0.016 | [3] 0.027 | [4] 0.005 | [5] 0.005 | [6] -0.07 | [7] -0.063 | [8] 0.032 | IRAK-1-4 Inhibitor I -0.007 | ibrutinib -0.002 | [9] -0.023 | ralimetinib 0.107 | [10] -0.009 | [11] 0.005 | [12] 0.006 | [13] -0.055 | [14] -0.016 | [15] 0.013 | [16] 0.021

TUBB3 (UniProt Q13509)
inactive: erlotinib 0.025 | [1] -0.089 | [2] 0.016 | [3] -0.004 | [4] 0.001 | [5] -0.019 | [6] -0.025 | [7] 0.018 | [8] 0.03 | IRAK-1-4 Inhibitor I 0.006 | ibrutinib 0.003 | [9] 0.009 | ralimetinib 0.022 | [10] -0.019 | [11] 0.025 | [12] 0.013 | [13] 0.005 | [14] -0.007 | [15] 0.015 | [16] 0.019

TFIP11 (UniProt Q9UBB9)
UniProt Q9UBB9, sequence (Q9UBB9 whole entry, looked up): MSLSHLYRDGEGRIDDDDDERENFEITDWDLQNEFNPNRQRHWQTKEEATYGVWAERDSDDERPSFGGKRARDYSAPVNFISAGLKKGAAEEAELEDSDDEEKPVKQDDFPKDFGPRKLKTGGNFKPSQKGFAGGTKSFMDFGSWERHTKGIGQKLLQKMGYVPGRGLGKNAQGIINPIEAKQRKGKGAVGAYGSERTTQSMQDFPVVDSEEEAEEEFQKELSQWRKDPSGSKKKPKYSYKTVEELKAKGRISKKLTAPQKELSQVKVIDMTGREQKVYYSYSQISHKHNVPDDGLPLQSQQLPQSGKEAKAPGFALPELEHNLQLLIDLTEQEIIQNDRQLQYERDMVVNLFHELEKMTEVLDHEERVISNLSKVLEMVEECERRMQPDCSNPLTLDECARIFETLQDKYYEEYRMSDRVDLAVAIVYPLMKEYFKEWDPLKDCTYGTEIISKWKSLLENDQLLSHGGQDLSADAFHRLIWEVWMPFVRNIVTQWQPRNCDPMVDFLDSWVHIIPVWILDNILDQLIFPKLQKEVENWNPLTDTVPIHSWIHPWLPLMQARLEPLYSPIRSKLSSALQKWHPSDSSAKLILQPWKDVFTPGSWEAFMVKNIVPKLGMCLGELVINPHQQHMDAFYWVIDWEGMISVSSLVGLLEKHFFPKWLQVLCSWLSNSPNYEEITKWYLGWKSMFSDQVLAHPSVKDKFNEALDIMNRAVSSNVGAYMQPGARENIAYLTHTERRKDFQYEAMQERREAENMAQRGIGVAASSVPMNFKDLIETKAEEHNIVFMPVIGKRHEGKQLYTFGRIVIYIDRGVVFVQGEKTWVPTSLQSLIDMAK
inactive: erlotinib -0.026 | [1] -0.099 | [2] -0.082 | [3] -0.025 | [4] -0.027 | [5] 0.023 | [6] -0.036 | [7] -0.008 | [8] 0.074 | IRAK-1-4 Inhibitor I -0.016 | ibrutinib 0.059 | [9] 0.001 | ralimetinib 0.023 | [10] 0.008 | [11] -0.022 | [12] 0 | [13] -0.034 | [14] 0.016 | [15] 0.031 | [16] -0.003

TUBA4A (UniProt P68366)
inactive: erlotinib 0.074 | [1] 0.019 | [2] -0.017 | [3] -0.034 | [4] -0.01 | [5] -0.036 | [6] -0.017 | [7] 0 | [8] 0.036 | IRAK-1-4 Inhibitor I 0.032 | ibrutinib -0.012 | [9] 0.023 | ralimetinib 0.012 | [10] 0.017 | [11] 0.023 | [12] -0.031 | [13] -0.013 | [14] 0.017 | [15] -0.017 | [16] 0.012

TRAPPC10 (UniProt P48553)
inactive: erlotinib 0.066 | [1] 0.031 | [2] 0.027 | [3] 0.045 | [4] 0.018 | [5] 0.004 | [6] -0.058 | [7] 0.057 | [8] 0.005 | IRAK-1-4 Inhibitor I 0.013 | ibrutinib -0.006 | [9] -0.004 | ralimetinib 0.025 | [10] -0.03 | [11] 0.027 | [12] 0.002 | [13] -0.029 | [14] 0.019 | [15] 0.02 | [16] -0.004

TLK1 isoform 2 (UniProt Q9UKI8)
inactive: erlotinib 0 | [1] -0.029 | [2] -0.024 | [3] -0.013 | [4] -0.007 | [5] -0.016 | [6] 0.145 | [7] 0.007 | [8] 0.099 | IRAK-1-4 Inhibitor I 0.023 | ibrutinib 0.017 | [9] 0.094 | ralimetinib 0.053 | [10] 0.01 | [11] 0.012 | [12] -0.002 | [13] 0.038 | [14] -0.013 | [15] -0.037 | [16] 0

TOPBP1 (UniProt Q92547)
UniProt Q92547, sequence (Q92547 whole entry, looked up): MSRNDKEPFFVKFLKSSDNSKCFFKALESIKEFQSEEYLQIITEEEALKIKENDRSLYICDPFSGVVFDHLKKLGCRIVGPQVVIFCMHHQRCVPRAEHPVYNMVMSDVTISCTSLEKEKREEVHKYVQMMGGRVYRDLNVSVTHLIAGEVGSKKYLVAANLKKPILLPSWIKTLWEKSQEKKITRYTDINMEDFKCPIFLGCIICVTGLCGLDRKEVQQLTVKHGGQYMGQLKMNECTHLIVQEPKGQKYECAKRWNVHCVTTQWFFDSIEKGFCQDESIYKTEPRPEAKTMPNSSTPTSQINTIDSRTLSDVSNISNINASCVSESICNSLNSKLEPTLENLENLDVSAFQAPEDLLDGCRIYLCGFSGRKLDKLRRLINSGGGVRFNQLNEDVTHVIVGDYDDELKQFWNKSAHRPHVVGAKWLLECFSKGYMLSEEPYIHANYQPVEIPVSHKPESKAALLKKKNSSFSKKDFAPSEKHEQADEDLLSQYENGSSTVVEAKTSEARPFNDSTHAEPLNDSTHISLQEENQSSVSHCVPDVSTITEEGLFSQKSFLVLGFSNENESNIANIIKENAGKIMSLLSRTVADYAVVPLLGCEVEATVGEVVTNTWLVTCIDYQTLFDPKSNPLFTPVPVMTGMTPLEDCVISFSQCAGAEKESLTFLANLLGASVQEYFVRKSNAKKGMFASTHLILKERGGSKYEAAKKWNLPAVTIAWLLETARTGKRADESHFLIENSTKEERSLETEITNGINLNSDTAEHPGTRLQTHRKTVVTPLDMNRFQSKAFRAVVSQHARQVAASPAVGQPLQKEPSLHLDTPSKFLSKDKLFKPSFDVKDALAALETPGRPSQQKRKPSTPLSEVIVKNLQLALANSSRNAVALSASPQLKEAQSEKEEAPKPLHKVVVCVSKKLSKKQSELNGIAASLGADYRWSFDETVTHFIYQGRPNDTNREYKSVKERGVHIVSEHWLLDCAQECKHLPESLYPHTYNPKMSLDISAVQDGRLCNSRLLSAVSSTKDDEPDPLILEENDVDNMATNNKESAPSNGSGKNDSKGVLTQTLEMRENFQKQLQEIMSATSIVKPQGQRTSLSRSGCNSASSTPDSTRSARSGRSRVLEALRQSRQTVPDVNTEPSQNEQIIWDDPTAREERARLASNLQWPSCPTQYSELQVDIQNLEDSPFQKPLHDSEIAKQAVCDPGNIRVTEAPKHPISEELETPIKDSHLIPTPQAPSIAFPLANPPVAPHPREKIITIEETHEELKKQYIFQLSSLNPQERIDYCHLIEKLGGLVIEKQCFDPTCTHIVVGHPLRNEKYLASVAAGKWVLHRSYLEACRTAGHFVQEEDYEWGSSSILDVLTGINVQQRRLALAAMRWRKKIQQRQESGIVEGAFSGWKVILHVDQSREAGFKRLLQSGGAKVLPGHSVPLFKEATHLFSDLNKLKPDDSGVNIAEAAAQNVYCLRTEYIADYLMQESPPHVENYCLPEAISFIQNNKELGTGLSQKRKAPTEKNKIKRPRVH
inactive: erlotinib 0.004 | [1] -0.056 | [2] -0.034 | [3] 0.018 | [4] 0.002 | [5] 0.003 | [6] -0.009 | [7] -0.134 | [8] 0.072 | IRAK-1-4 Inhibitor I -0.006 | ibrutinib 0.012 | [9] 0.003 | ralimetinib 0.011 | [10] 0.011 | [11] 0.006 | [12] -0.02 | [13] -0.01 | [14] -0.035 | [15] 0.041 | [16] 0.055

UBP1 (UniProt Q9NZI7)
UniProt Q9NZI7, sequence (Q9NZI7 whole entry, looked up): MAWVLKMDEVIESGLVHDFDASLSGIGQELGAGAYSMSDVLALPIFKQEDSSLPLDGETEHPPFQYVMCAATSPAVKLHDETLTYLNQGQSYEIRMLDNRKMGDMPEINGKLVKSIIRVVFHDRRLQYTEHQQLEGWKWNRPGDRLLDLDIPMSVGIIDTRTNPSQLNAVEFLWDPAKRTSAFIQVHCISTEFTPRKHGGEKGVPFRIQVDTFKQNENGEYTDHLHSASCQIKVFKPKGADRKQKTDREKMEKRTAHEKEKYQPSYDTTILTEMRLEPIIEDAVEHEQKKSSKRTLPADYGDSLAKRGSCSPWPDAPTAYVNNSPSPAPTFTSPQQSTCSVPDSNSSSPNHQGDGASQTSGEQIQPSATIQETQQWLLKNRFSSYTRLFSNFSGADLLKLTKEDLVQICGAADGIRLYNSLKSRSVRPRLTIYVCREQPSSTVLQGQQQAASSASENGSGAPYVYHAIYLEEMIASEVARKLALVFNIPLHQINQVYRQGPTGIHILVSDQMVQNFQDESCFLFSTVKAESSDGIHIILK
inactive: erlotinib 0.018 | [1] -0.109 | [2] -0.095 | [3] 0.048 | [4] 0.016 | [5] 0.01 | [6] 0.032 | [7] -0.034 | [8] -0.017 | IRAK-1-4 Inhibitor I 0.029 | ibrutinib -0.006 | [9] 0.056 | ralimetinib 0.024 | [10] -0.004 | [11] 0.048 | [12] -0.028 | [13] 0.047 | [14] 0.03 | [15] -0.037 | [16] 0.004

TPM1 isoform 4 (UniProt P09493)
UniProt P09493, sequence (P09493 whole entry, looked up): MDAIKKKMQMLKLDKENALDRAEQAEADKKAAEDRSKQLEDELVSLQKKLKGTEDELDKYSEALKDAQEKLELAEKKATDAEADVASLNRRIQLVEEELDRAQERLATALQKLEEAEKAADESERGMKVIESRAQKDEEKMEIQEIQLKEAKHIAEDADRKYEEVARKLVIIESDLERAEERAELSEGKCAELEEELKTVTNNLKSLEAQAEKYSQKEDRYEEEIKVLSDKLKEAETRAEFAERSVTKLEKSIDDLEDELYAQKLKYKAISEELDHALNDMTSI
inactive: erlotinib -0.126 | [1] -0.004 | [2] 0.005 | [3] 0.018 | [4] 0.114 | [5] -0.026 | [6] -0.015 | [7] 0.014 | [8] -0.052 | IRAK-1-4 Inhibitor I -0.009 | ibrutinib -0.019 | [9] 0.009 | ralimetinib 0.001 | [10] -0.011 | [11] -0.024 | [12] -0.011 | [13] 0.062 | [14] 0.011 | [15] -0.022 | [16] 0.001

TMEM263 (UniProt Q8WUH6)
inactive: erlotinib -0.114 | [1] -0.104 | [2] 0.273 | [3] -0.119 | [4] -0.022 | [5] -0.05 | [6] -0.012 | [7] -0.006 | [8] 0.095 | IRAK-1-4 Inhibitor I 0.026 | ibrutinib -0.04 | [9] -0.003 | ralimetinib -0.037 | [10] -0.174 | [11] -0.002 | [12] 0.349 | [13] 0.049 | [14] -0.058 | [15] 0.004 | [16] -0.079

TXNRD2 (UniProt Q9NNW7)
UniProt Q9NNW7, sequence (Q9NNW7 whole entry, looked up): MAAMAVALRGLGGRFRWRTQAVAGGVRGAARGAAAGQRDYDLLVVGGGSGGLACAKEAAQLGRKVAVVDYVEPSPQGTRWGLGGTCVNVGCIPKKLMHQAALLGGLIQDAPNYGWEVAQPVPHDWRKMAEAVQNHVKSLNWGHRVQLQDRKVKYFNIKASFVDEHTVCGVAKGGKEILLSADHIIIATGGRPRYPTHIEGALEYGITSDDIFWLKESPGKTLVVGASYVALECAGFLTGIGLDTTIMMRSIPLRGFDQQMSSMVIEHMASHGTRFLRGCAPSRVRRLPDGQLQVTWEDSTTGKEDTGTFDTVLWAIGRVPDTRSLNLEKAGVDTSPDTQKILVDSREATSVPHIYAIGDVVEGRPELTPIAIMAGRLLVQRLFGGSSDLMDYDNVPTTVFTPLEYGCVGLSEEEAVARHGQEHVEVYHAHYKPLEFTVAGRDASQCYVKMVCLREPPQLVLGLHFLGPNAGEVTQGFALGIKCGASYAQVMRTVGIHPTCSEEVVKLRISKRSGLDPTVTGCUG
inactive: erlotinib -0.01 | [1] -0.085 | [2] 0.049 | [3] 0.008 | [4] -0.025 | [5] 0.009 | [6] -0.031 | [7] 0.017 | [8] 0.044 | IRAK-1-4 Inhibitor I -0.007 | ibrutinib 0.014 | [9] -0.002 | ralimetinib 0.025 | [10] -0.107 | [11] 0 | [12] 0.008 | [13] -0.038 | [14] -0.014 | [15] 0.001 | [16] 0.006

TRIM11 (UniProt Q96F44)
inactive: erlotinib 0.005 | [1] -0.012 | [2] -0.008 | [3] -0.002 | [4] 0.012 | [5] -0.018 | [6] -0.032 | [7] -0.046 | [8] 0.002 | IRAK-1-4 Inhibitor I 0.043 | ibrutinib 0.008 | [9] 0.05 | ralimetinib -0.009 | [10] -0.049 | [11] -0.011 | [12] -0.067 | [13] -0.04 | [14] 0.005 | [15] -0.014 | [16] 0.036

TDRKH (UniProt Q9Y2W6)
UniProt Q9Y2W6, sequence (Q9Y2W6 whole entry, looked up): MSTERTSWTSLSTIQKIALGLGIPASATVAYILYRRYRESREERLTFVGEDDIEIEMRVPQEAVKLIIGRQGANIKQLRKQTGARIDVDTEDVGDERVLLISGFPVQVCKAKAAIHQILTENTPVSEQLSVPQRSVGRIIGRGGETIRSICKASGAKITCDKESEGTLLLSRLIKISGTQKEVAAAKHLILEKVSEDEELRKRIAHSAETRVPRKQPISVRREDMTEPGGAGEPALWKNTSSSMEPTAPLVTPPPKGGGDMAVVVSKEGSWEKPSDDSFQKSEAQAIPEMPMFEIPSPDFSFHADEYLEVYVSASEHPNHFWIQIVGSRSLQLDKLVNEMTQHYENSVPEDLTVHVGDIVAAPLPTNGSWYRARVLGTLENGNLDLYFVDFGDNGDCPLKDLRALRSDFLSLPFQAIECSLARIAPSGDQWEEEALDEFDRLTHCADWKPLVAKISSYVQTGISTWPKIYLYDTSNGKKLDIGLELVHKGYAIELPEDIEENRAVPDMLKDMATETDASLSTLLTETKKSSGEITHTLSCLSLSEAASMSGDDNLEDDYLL
inactive: erlotinib -0.067 | [1] 0.023 | [2] -0.017 | [3] -0.018 | [4] -0.065 | [5] 0.02 | [6] -0.086 | [7] -0.011 | [8] -0.022 | IRAK-1-4 Inhibitor I 0.047 | ibrutinib -0.028 | [9] -0.023 | ralimetinib 0.033 | [10] -0.027 | [11] -0.02 | [12] 0.003 | [13] -0.008 | [14] -0.006 | [15] -0.005 | [16] -0.035

UBAP2 (UniProt Q5T6F2)
active: [14] -0.474
inactive: erlotinib -0.02 | [1] -0.02 | [2] 0.032 | [3] 0.01 | [4] 0.022 | [5] -0.159 | [6] 0.016 | [7] -0.009 | [8] 0.001 | IRAK-1-4 Inhibitor I 0.016 | ibrutinib 0.014 | [9] 0.009 | ralimetinib -0.044 | [10] -0.067 | [11] 0.008 | [12] 0.03 | [13] 0.006 | [15] -0.026 | [16] -0.019
